# Compound activity (PubChem)
# This is a sample that favours compounds with a hit; in the whole collection about 3.4% have one here.
# APP 5'UTR act = APP 5'UTR luciferase reporter activation | SH-SY5Y APP 5'UTR luciferase reporter, luminescence; zero percent = DMSO vehicle wells | activation, % at 2 µM | hit rate 1% among 190,000;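 active means activation above a set limit, based on mean plus 3 SD of controls, cut at about 140% in these data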
# NF-kB expr up = NF-kB expression increase, human neuronal cells; fold change at 12.5 µM; NF-kB reporter expression; stronger effect = higher value; AID 1239; hit rate 1.6% among 190,000; in the data active means fold change above about 3.3
# hgDAF12 agonist = hgDAF-12 agonism, primary luciferase screen. hit rate 1.8% among 370,000. activation, % at 6.8 µM. AID 687014. HEK293 GAL4-hgDAF12 UAS-luciferase reporter, agonist luminescence; normalized to butyrate control;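 active means activation above a cutoff set at the mean of all screened compounds plus 3 SD, cut at about 10% in these data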;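 further: 0% = DMSO wells and 100% = sodium butyrate wells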
# ssDAF-12 act = activates DAF-12 receptor from parasite S. stercoralis. HEK293 ssDAF-12/GRIP1 lit1-tk-luc reporter, luminescence; % of 3 µM dafachronic acid response. activation, % at 6.8 µM. hit rate 1% among 370,000;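 active means activation above the mean over all tested compounds plus 3 SD, cut at about 0.9% in these data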;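 further: 0% = DMSO-only wells and 100% = 3 µM delta7-dafachronic acid wells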
# hcDAF12 agonist = activates DAF-12 receptor from parasite H. contortus. hit rate 1.4% among 370,000. AID 652067. HEK293 hcDAF-12 lit1-tk-luc reporter, luminescence; 0% DMSO, 100% Δ7-dafachronic acid. activation, % at 6.8 µM;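 active means activation above the mean of all tested compounds plus 3 SD, cut at about 5.5% in these data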;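 further: 100% = response to 3 µM Δ7-dafachronic acid high control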
# hgDAF12 conf = confirmation of H. glycines DAF-12 agonists. shares compounds with hgDAF12 agonist. HEK293 GAL4-hgDAF12 luciferase reporter, agonist mode; percent of butyrate response. activation, % at 6.8 µM. hit rate 80% among 3,300;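 active means mean activation over triplicate wells above the hit cutoff derived from the earlier primary screen, cut at about 11% in these data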;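 further: 0% = DMSO low control and 100% = 2 mM sodium butyrate high control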
# LXRb DAF12 ctr = activates human LXR-beta, counter-screen for DAF-12 agonists; activation, % at 6.8 µM; HEK293 Gal4-LXR luciferase reporter, 24 h; 3,300 tested, under 10 active; shares compounds with hgDAF12 agonist; AID 743051;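 active means mean activation of the triplicate above a set limit carried over from the primary screen, none filed active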
# Target sequence (P55055 whole entry, looked up, the tested form may be a part): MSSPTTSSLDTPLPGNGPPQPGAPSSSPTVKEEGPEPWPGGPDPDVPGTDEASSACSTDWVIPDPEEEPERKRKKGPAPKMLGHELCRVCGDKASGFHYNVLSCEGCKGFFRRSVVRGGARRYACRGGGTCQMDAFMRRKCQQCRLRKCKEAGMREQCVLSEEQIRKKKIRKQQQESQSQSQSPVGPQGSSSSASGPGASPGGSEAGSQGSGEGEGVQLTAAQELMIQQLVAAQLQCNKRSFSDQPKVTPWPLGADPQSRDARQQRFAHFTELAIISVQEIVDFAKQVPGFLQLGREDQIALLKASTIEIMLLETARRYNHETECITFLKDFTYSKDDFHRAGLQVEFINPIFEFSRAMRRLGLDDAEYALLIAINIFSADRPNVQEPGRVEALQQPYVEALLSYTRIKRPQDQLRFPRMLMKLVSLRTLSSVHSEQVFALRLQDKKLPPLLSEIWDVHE
# The depositor's hits bear a star; . = no result shown.
SMILES,APP 5'UTR act,NF-kB expr up,hgDAF12 agonist,ssDAF-12 act,hcDAF12 agonist,hgDAF12 conf,LXRb DAF12 ctr
CCn1c2ccccc2c2cc(NC(=O)CSc3nnc(-c4ccccc4)n3Cc3ccco3)ccc21,.,.,-4,-1,0,.,.
COC(=O)[C@H](C(C)C)N(CCc1cn(Cc2ccccc2)nn1)S(=O)(=O)c1ccccc1Br,.,.,-4,-1,-2,.,.
COCCCN1C(=O)[C@H](CC(=O)N2CCOCC2)[C@]2(C(=O)OC)CCCCC=C12,.,.,-2,-1,0,.,.
O=c1cc(-c2ccc(O)cc2)oc2cc(O)cc(O)c12,.,.,18*,-1,0,10,1
Cc1ccc(S(=O)(=O)N(C)[C@H]2C[C@H]3c4cc(N5CCOCC5)ccc4CCN3C[C@H]2[C@H](C)O)cc1,.,.,2,-1,-2,.,.
O=C(Nc1cccc(C(F)(F)F)c1)c1cc[n+]([O-])cc1,.,.,-2,-1,-1,.,.
Cc1cc(NC(=O)c2ccc3nccnc3c2)ccc1Br,.,.,16*,1,5,15*,1
COc1ccc(C(=O)Nc2nc3ccccc3s2)cc1OC,139*,3.6*,19*,0,3,14*,1
O=C(NNC1=NCCCCC1)Nc1cccc(Cl)c1,58,1.1,19*,0,5,18*,0
COC(=O)[C@]12C[C@H](CC(=O)NCC3CCCCC3)C(=O)N(CCc3ccc(OC)c(OC)c3)C1=C[C@H](COCc1ccccc1)O[C@@H]2C,.,.,1,-1,2,.,.
CC(C)C/C=C1\CCc2c([nH]c3ccccc23)C1=O,48,2.5,7,0,0,.,.
COc1ccccc1C(C#N)N1N=C(C)CC1c1ccccc1 (configuration not stated),.,.,-1,-1,-1,.,.
Cc1ccccc1/C=C\c1nc2ccccc2c(=O)[nH]1,164*,4.4*,15*,1.3*,2,20*,1
Cc1ccc(NC(CC(=O)c2ccccc2)C(=O)O)cc1Cl (configuration not stated),.,.,16*,0,5.6*,27*,1
CN1CCCC1CCSc1ncccc1-c1nc2ccccc2[nH]1 (configuration not stated),.,.,4,-1,-1,.,.
CC(C)(C)NC(=S)NNC(=O)c1cccc(Br)c1,72,1.9,21*,-1,1,5,0
Cc1ccccc1Nc1nc2ccccc2s1,89,5.6*,17*,0,6.2*,18*,1
O=C(NN=C1C2CC3CC(C2)CC1C3)c1cccs1,131,2.2,14*,0,5,1,0
O=C(NNC(=S)Nc1ccc(Cl)cc1)c1cccs1,53,1.8,14*,-1,2,7,0
COc1ccc(C(=O)N/N=C(\C)Cn2cnc([N+](=O)[O-])n2)cc1,7,1.5,15*,-1,2,0,0
Cc1ccc(/C=C/C(=O)N2CCCC(C)C2)cc1 (configuration not stated),125,4.5*,15*,1.2*,3,14*,1
Cc1ccccc1-c1noc(-c2cccs2)n1,50,2.3,2,-1,4,.,.
O=C(NC1CCCC1)C1CCN(S(=O)(=O)c2ccc3[nH]c(=O)oc3c2)CC1,.,.,1,-1,1,.,.
COc1ccc(/C=N/NC(=O)c2ccc[nH]2)cc1,.,.,13*,0,5,15*,1
CCCCNC(=O)c1cc(-c2ccc(OC)cc2)on1,35,3.6*,17*,0,1,16*,1
SMILES,APP 5'UTR act,NF-kB expr up,hgDAF12 agonist,ssDAF-12 act,hcDAF12 agonist,hgDAF12 conf,LXRb DAF12 ctr
Cn1cccc1C(=O)N1CCN(S(=O)(=O)c2ccccc2F)CC1,.,.,1,-2,-2,.,.
Cc1ccccc1NC(=O)N1c2ccccc2CC1C (configuration not stated),-5,1.4,1,-2,-3,.,.
O=C(NNC(=O)C1CC=CCC1C(=O)O)c1cccs1 (configuration not stated),14,1,17*,0,3,3,0
Nc1nc2ccc(O)cc2s1,8,1.8,-3,-1,-1,.,.
N#C/C(=C\c1ccc[nH]1)C(=O)c1ccccc1,.,.,3,-1,0,.,.
COc1ccc2cc(C3=CC(=O)CCC3)ccc2c1,.,.,16*,0,6.2*,16*,1
C=CCNc1ncnc2c1cnn2-c1cccc(C)c1,212*,5*,17*,-1,2,16*,1
CCOC(=O)[C@]12CCCCC/C=C\1N(CCc1ccc(Cl)cc1)C(=O)[C@H]2CC(=O)N1CCC(c2ccccc2)CC1,.,.,0,-2,0,.,.
Clc1ccc(CSc2nc3ccncc3[nH]2)cc1,147*,7.5*,19*,1,5.9*,19*,1
COc1ccc(/C=N/NC(=O)c2cccnc2)cc1,.,.,3,-1,0,.,.
O=C1[C@@H](CCc2ccccc2)[C@@H]2c3cc4ccccc4cc3C=NN2[C@@H]2c3cc4ccccc4cc3C=NN12,.,.,-2,-1,4,.,.
CC(=O)CCSc1ncnc2sc(-c3ccccc3)cc12,.,.,16*,1.2*,4,13*,1
O=C(CNC(=O)C1CCCCC1)OC(C(=O)c1ccccc1)c1ccccc1 (configuration not stated),.,.,0,-1,1,.,.
CCOC(=O)c1ccccc1NC1c2ccccc2C(=O)N1c1ccc(C)cn1 (configuration not stated),6,1.4,15*,0,3,6,0
CC(=O)c1sc(NC(=O)c2ccccc2F)nc1C,116,3.5*,14*,0,5,14*,1
O=C(Nc1ccc2c(c1)CCC2)Nc1ccc2c(c1)OCO2,81,2.2,14*,-1,1,14*,1
c1ccc(CSc2ncnc3c2ncn3C2CCCCO2)cc1 (configuration not stated),.,.,14*,0,2,12*,0
COc1ccc(/C=C/C(=O)c2ccc3c(c2)OCO3)c(OC)c1,152*,3.2,24*,0,4,17*,1
Cc1nonc1C1CCCN1C(=O)c1cc(COc2ccc(F)cc2F)on1 (configuration not stated),101,2.7,15*,0,3,12*,1
COc1ccc(C=C(C(=O)c2ccccc2)C(=O)c2ccccc2)cc1,.,.,14*,-1,1,11*,0
COc1ccc(C2CC(c3ccncc3)=NN2c2ccc(S(N)(=O)=O)cc2)cc1 (configuration not stated),.,.,26*,1,5,22*,1
CCc1ccc(CNCCNC(=O)c2ccco2)cc1,.,.,15*,0,2,1,0
CCOC(=O)N1CCN(C(=O)C[C@@H]2C(=O)N3CCCC4=C3[C@@]2(C(=O)OC)CCCC4)CC1,.,.,2,-1,-2,.,.
COc1ccc(OC)c(S(=O)(=O)Nc2ccc(C(=O)Nc3cc(C)on3)cc2)c1,.,.,16*,-1,0,0,0
